GI50 data for six substances are collected here from ChEMBL document CHEMBL1201862, “PubChem BioAssay data set” (2004).

Hit rate of the full screen: of about 44,000 sequences, about 3,200 (7.3%) were called active. Rule as the data show it: active = GI50 up to about 1.1 µM and inactive = higher. Only a selection was taken, and actives are over-represented in it overall. Potency and affinity values are given separately.

In this experiment the test system is DU-145.
Substance “[Bis(aminomethyl)dimethylsilane]tetrachloroplatinum(IV), CHEMBL2146190” showed a GI50 of 5.02 µM.

“[Bis(aminomethyl)pentamethylenesilane]tetrachloropaltinum(IV), CHEMBL2146204”: the concentration for 50% growth inhibition (GI50) came out at 0.344 µM.

As for “[Bis(aminomethyl)pentamethylenesilane]dichloropaltinum(II), CHEMBL2146202”, the GI50 was found to be 1.29 µM.

In turn, “[Bis(aminomethyl)tetramethylenesilane]tetrachloropaltinum(IV), CHEMBL2146189” displayed a 50% growth inhibitory concentration (GI50) of 2.22 µM.

CISPLATIN, CHEMBL11359 returned a GI50 of 1.99 µM.

In the case of “[Bis(aminomethyl)tetramethylenesilane]dichloropaltinum(II), CHEMBL2146205”, the GI50 turned out to be 8.15 µM.

As a reminder, the GI50 is the concentration giving 50% growth inhibition. The low end stands for more potent growth inhibition, the high end for less potent growth inhibition.
